About 83,000 compounds went through this panel and 20% of them were active in at least one assay; those are over-represented in the sample as a whole.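 Single-dose data. Exposure time 48 hours. Values below 10 considered active.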 Active and inactive are the calls of the source.
Tests used:
Assay in all cases: NCI-60 one-dose screen, 48 h (100 = growth as untreated, 0 = no growth, -100 = all killed)
Settings in all cases: 10 µM
NCI-H23 lung = system: NCI-H23 lung
NCI-H226 lung = system: NCI-H226 lung
NCI-H322M lung = system: NCI-H322M lung
HOP-62 NSCLC = system: HOP-62 NSCLC
NCI-H460 lung = system: NCI-H460 lung
NCI-H522 lung = system: NCI-H522 lung
A549/ATCC NSCLC = system: A549/ATCC NSCLC
786-0 renal = system: 786-0 renal
COLO 205 colon = system: COLO 205 colon
DU-145 prostate = system: DU-145 prostate
K-562 leukemia = system: K-562 leukemia
MALME-3M melanoma = system: MALME-3M melanoma
MDA-MB-231 breast = system: MDA-MB-231 breast
RXF 393 renal = system: RXF 393 renal
SF-268 CNS = system: SF-268 CNS
SF-295 CNS = system: SF-295 CNS
SF-539 CNS = system: SF-539 CNS
UACC-257 melanoma = system: UACC-257 melanoma
M14 melanoma = system: M14 melanoma
HCT-15 colon = system: HCT-15 colon

Measured: growth

COc1ccc(Nc2nc3ccc(NC(=O)NC4CCCCC4)cc3[nH]c2=O)cc1
inactive: NCI-H23 lung 94.1% | NCI-H226 lung 94.5% | NCI-H322M lung 96.1% | HOP-62 NSCLC 83.9% | NCI-H460 lung 102% | NCI-H522 lung 87.3% | A549/ATCC NSCLC 89.5% | 786-0 renal 72.7% | COLO 205 colon 112% | DU-145 prostate 107% | K-562 leukemia 77.1% | MALME-3M melanoma 102% | MDA-MB-231 breast 70.8% | RXF 393 renal 48.1% | SF-268 CNS 91.4% | SF-295 CNS 82.6% | SF-539 CNS 68.8% | UACC-257 melanoma 90.4% | M14 melanoma 103% | HCT-15 colon 83.2%

COc1cc(/C=C\c2cc(OC)c(OC)c(OC)c2)cc(NS(=O)(=O)c2ccc(Cl)cc2)c1OC
inactive: NCI-H23 lung 41% | NCI-H226 lung 33.9% | NCI-H322M lung 48.7% | HOP-62 NSCLC 60.2% | NCI-H460 lung 13.8% | A549/ATCC NSCLC 25.3% | 786-0 renal 39.3% | DU-145 prostate 19.8% | K-562 leukemia 11.2% | MALME-3M melanoma 71.9% | MDA-MB-231 breast 24% | SF-268 CNS 39.7% | SF-295 CNS 10.9% | UACC-257 melanoma 45.2% | M14 melanoma 18.8% | HCT-15 colon 20%
active: NCI-H522 lung -9.34% | COLO 205 colon -4.81% | RXF 393 renal -4.53% | SF-539 CNS -23.9%

S=C1SCC(c2ccccc2)S1 (stereo not given)
inactive: NCI-H23 lung 113% | NCI-H226 lung 101% | NCI-H322M lung 111% | HOP-62 NSCLC 108% | NCI-H460 lung 114% | NCI-H522 lung 131% | A549/ATCC NSCLC 102% | 786-0 renal 109% | COLO 205 colon 111% | DU-145 prostate 125% | K-562 leukemia 106% | MALME-3M melanoma 118% | MDA-MB-231 breast 107% | RXF 393 renal 105% | SF-268 CNS 111% | SF-295 CNS 117% | SF-539 CNS 95.7% | UACC-257 melanoma 89.6% | M14 melanoma 113% | HCT-15 colon 100%

C#Cc1ccc(-n2c(/C=C/c3ccc(O)cc3)nc3ncccc3c2=O)cc1
inactive: NCI-H23 lung 82.8% | NCI-H226 lung 58.7% | NCI-H322M lung 86.4% | HOP-62 NSCLC 59.4% | NCI-H460 lung 92% | A549/ATCC NSCLC 53.5% | 786-0 renal 62.6% | COLO 205 colon 110% | DU-145 prostate 81.8% | K-562 leukemia 25% | MALME-3M melanoma 39.1% | MDA-MB-231 breast 85.2% | SF-268 CNS 53.8% | SF-295 CNS 31.8% | SF-539 CNS 31.7% | UACC-257 melanoma 36.5% | M14 melanoma 43.1% | HCT-15 colon 53.6%
active: NCI-H522 lung 0.111% | RXF 393 renal -7.96%

CN(C)CCN1C(=O)c2cccc3cc(N)cc(c23)C1=O
active: NCI-H226 lung -30.3% | NCI-H460 lung 0.597% | NCI-H522 lung -28.3% | DU-145 prostate 4.45% | K-562 leukemia 3.5% | UACC-257 melanoma 5.64%
inactive: NCI-H23 lung 31.5% | NCI-H322M lung 29.4% | HOP-62 NSCLC 34% | A549/ATCC NSCLC 12% | 786-0 renal 25.7% | COLO 205 colon 26.2% | MALME-3M melanoma 17.4% | MDA-MB-231 breast 57% | RXF 393 renal 18.3% | SF-268 CNS 37.8% | SF-295 CNS 21.1% | SF-539 CNS 33.4% | M14 melanoma 42% | HCT-15 colon 11.8%

C#Cc1ccc(-n2c(/C=C/c3ccc4ccccc4c3)nc3ncccc3c2=O)cc1
active: NCI-H522 lung 8.75% | K-562 leukemia 6.94% | RXF 393 renal -21.4% | M14 melanoma 1.76%
inactive: NCI-H23 lung 67.5% | NCI-H226 lung 13.2% | NCI-H322M lung 71.9% | HOP-62 NSCLC 63% | NCI-H460 lung 39% | A549/ATCC NSCLC 34% | 786-0 renal 54.3% | COLO 205 colon 26% | DU-145 prostate 60.1% | MALME-3M melanoma 39.5% | MDA-MB-231 breast 42.1% | SF-268 CNS 37.8% | SF-295 CNS 19.6% | SF-539 CNS 70.5% | UACC-257 melanoma 13% | HCT-15 colon 25.4%

COc1ccc(C2=Nc3c(C)nn(-c4ccccc4)c3NC(c3ccc(Oc4ccnc5cc(Cl)ccc45)c(OC)c3)C2)cc1 (stereo not given)
inactive: NCI-H23 lung 77.8% | NCI-H226 lung 74.3% | NCI-H322M lung 95.1% | HOP-62 NSCLC 113% | NCI-H460 lung 81.6% | NCI-H522 lung 62.1% | A549/ATCC NSCLC 84% | 786-0 renal 89.8% | COLO 205 colon 83.6% | DU-145 prostate 100% | K-562 leukemia 62.2% | MALME-3M melanoma 95.6% | MDA-MB-231 breast 58% | RXF 393 renal 80.4% | SF-268 CNS 78.8% | SF-295 CNS 93.1% | SF-539 CNS 92.2% | UACC-257 melanoma 98.3% | M14 melanoma 95.1% | HCT-15 colon 62.9%

Cc1nc2ccccc2c(N)c1-c1cc(C)c2c(C)nc3ccccc3c2n1
active: NCI-H460 lung -75.8% | A549/ATCC NSCLC -75.4% | 786-0 renal -89.2% | COLO 205 colon -91% | DU-145 prostate -82.4% | K-562 leukemia -36.1% | MDA-MB-231 breast -80.2% | RXF 393 renal -80.3% | SF-268 CNS -67.5% | SF-539 CNS -71.9% | HCT-15 colon -90%
inactive: NCI-H23 lung 44.8% | NCI-H226 lung 98.8% | NCI-H322M lung 10.7% | HOP-62 NSCLC 58.4% | NCI-H522 lung 68.6% | MALME-3M melanoma 95.3% | SF-295 CNS 85.2% | UACC-257 melanoma 105% | M14 melanoma 39.3%

From PubChem BioAssay (NCI)
